Assay [1] is described as follows: CCTE_Shafer_MEA_acute_burst_percentage_std: CCTE's Neural Acute Assay for Standard Deviation of Burst Percentage, Shafer Lab (AID 2284018).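 Also: fitted in the negative direction so actives lower burst percentage SD.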 The gist of the method:
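Primary rat cortical neurons on 16-electrode MEA wells were recorded 40 min at baseline (DIV 13 or 15), then 40 min after compound (0.03-40 uM), at 37 C. Well value is SD across electrodes of spikes-in-bursts/total spikes; endpoint is percent change, DMSO-referenced.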

Assay [2] can be described thus: CCTE_Shafer_MEA_acute_per_network_burst_spike_number_mean: CCTE's Neural Acute Assay for Average Number of Spikes in a Network Burst, Shafer Lab (AID 2284019).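 As to AC50: curve fitted for loss of signal so actives reduce spikes per network burst.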 In short, it runs like this:
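Primary rat cortical neurons on 16-electrode MEA wells, DIV 13 or 15, 37 C; 40-min baseline then 40-min recording with compound (0.03-40 uM). Spikes per network burst (total spikes/number of bursts) expressed as percent change from baseline, DMSO reference.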

A short description of assay [3]: CCTE_Shafer_MEA_acute_per_network_burst_spike_number_std: CCTE's Neural Acute Assay for Standard Deviation of Number of Spikes in a Network Burst, Shafer Lab (AID 2284020).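 Also: fitted for decrease in spike-number SD versus DMSO so actives lower it.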 In short, it runs like this: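 Primary rat cortical neurons on 48-well MEAs (16 electrodes/well) recorded at DIV 13 or 15: 40-min baseline, then 40 min with compound (0.03-40 uM), 37 C. Value is percent change in SD of spikes per network burst, relative to DMSO.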

A short description of assay [4]: CCTE_Shafer_MEA_acute_per_network_burst_electrodes_number_mean: CCTE's Neural Acute Assay for Mean Number of Electrodes in a Network Burst, Shafer Lab (AID 2284021).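 Also: curves fitted for decreases only so hits reduce electrodes per burst.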 In short, it runs like this: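 Rat primary cortical neurons on 16-electrode MEA wells were recorded 40 min at baseline on DIV 13 or 15, then 40 min after compound (0.03-40 uM), at 37 C. Value is percent change per well, fitted in loss direction versus DMSO.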

The nature of assay [5]: CCTE_Shafer_MEA_acute_network_burst_percentage: CCTE's Neural Acute Assay for Percentage of Network Bursts, Shafer Lab (AID 2284022).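 Also: curves fitted for loss so actives lower network burst percentage.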 In short, it runs like this: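 Primary rat cortical neurons on 16-electrode MEA wells, treated on DIV 13 or 15 with compound (0.03-40 uM); 40-min baseline and 40-min post-exposure recordings at 37 C. Value is percent change in spikes within network bursts versus baseline, DMSO negative control.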

The nature of assay [6]: CCTE_Shafer_MEA_acute_cross_correlation_area: CCTE's Neural Acute Assay for Area of Cross Correlation, Shafer Lab (AID 2284024).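 Also: area under pooled inter-electrode spike cross-correlation near zero lag as percent change from own baseline; curves fitted for loss of cross-correlation area so actives lower synchrony.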 The gist of the method: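 Primary rat cortical neurons on 48-well MEA plates (16 electrodes/well) were recorded 40 min at baseline on DIV 13 or 15, then 40 min with compound (0.03-40 uM) at 37 C; cross-correlation area expressed as percent change from baseline.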

Assay [7] can be described thus: CCTE_Shafer_MEA_acute_cross_correlation_HWHM: CCTE's Neural Acute Assay for Cross Correlation at Half Width at Half Maximum, Shafer Lab (AID 2284026).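 Also: hits are a decrease in cross-correlogram half width relative to DMSO.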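 As to outcome: spontaneous network firing of rat primary cortical neurons on multiwell microelectrode arrays.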 In short, it runs like this: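 Primary rat cortical neurons on 16-electrode MEA wells; 40-min baseline on DIV 13 or 15, then 40-min recording with compound (0.03-40 uM) at 37 C. HWHM of spike cross-correlogram expressed as percent change from baseline per well, DMSO reference.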

Assay [8] in a line: CCTE_Shafer_MEA_acute_synchrony_index: CCTE's Neural Acute Assay for Synchrony, Shafer Lab (AID 2284027).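 Also: fitted for loss of signal so actives lower synchrony relative to DMSO.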 In short, it runs like this:
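Readout is percent change in the unitless network synchrony index (0 low, 1 high) between a 40-min baseline and a 40-min recording in compound. Cultures were primary rat cortical neurons on MEAs, treated at 0.03-40 uM on DIV 13 or 15.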

The target in assay [9] is Estrogen receptor (Homo sapiens) (UniProt P03372). Briefly: CCTE_Deisenroth_AIME_96WELL_LUC_Active: CCTE's 96-well Estrogen Receptor Transactivation Assay with AIME metabolic competence (ERTA luciferase; metabolism positive), Deisenroth Lab (AID 2284023; active = hit-call score of the fitted dose curve at least 0.9, where 1 is the maximum). In short, it runs like this: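 Chemicals pre-incubated 2 h with alginate-immobilized phenobarbital/beta-naphthoflavone-induced male Sprague Dawley rat liver S9, then medium transferred to VM7Luc4E2 cells for 24 h luciferase read-out. 10-point series 0.002 - 200 uM; fitted relative to 17beta-estradiol.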

For assay [10] the target is unchanged. Briefly: CCTE_Deisenroth_AIME_96WELL_LUC_Inactive: CCTE's 96-well Estrogen Receptor Transactivation Assay without AIME metabolic competence (ERTA luciferase; metabolism negative), Deisenroth Lab (AID 2284025; active = hit-call score of the fitted dose curve at least 0.9, where 1 is the maximum). In short, it runs like this: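 VM7Luc4E2 breast cells, luciferase read 24 h after dosing with medium pre-incubated 2 h on alginate-water lids (metabolism negative). 10-point series 0.002–200 uM, single technical replicate, n≥4; fit relative to 17beta-estradiol.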

The structures appear in SMILES notation. Inconclusive results are not listed. The source made the active and inactive calls. The calls were made as follows, unless noted: active = hit-call score of the fitted dose curve at least 0.9, where 1 is the maximum; inactive = score below 0.9.

Experimental findings from PubChem BioAssay (EPA / NIEHS) are described below.

Estrogen receptor (Homo sapiens), sequence (P03372 whole entry, looked up): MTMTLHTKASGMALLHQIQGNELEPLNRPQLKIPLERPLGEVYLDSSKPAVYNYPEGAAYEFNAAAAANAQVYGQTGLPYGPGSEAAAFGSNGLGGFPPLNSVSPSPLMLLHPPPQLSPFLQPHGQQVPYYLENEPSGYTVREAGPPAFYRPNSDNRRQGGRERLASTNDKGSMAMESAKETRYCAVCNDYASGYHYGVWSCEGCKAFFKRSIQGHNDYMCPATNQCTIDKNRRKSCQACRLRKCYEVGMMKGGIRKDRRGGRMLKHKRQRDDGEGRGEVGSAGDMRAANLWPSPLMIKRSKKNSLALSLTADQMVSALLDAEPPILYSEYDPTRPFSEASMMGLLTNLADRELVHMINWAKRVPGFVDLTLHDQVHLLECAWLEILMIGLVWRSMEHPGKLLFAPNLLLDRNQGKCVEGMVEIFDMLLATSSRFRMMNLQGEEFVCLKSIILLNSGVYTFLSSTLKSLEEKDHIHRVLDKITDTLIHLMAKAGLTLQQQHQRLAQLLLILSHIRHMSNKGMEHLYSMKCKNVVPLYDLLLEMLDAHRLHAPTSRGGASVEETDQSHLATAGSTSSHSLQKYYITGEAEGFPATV

Take `CN(C)C(=O)C1(N2CCCCC2)CCN(CC[C@@]2(c3ccc(Cl)c(Cl)c3)CN(C(=O)c3ccccc3)CCO2)CC1`: the call in assay [1] and in [6] was inactive. In addition, the AC50 – broadly, the midpoint of the concentration-response curve, whichever way the signal moves – in assay [2] was 2.5 µM (active); in assay [3] it was 20.4 µM (active); in [4], 22.4 µM (active); in assay [5], 17.8 µM (active); in assay [7], 22.1 µM (active); in assay [8], 19.5 µM (active).

As to `CCCCCCCCCCCCO`, the call in assay [1], in [2], in assay [4] and in assay [6] was inactive. Also, the AC50 was 26.7 µM (active) in assay [3], 25.8 µM (active) in assay [5], 28.8 µM (active) in assay [7] and 27.6 µM (active) in assay [8].

Regarding `CC(C)(c1cc(Br)c(O)c(Br)c1)c1cc(Br)c(O)c(Br)c1`, the outcome in [1], in [2], in assay [3], in assay [4], in assay [5] and in assay [6] was inactive. Moreover, the call in [7] and in assay [8] was inactive.

For `Cc1cn([C@H]2C[C@H](N=[N+]=[N-])[C@@H](CO)O2)c(=O)[nH]c1=O`, the call in [1], in assay [2], in assay [3], in assay [4], in assay [5] and in assay [6] was inactive. Moreover, the result in assay [7] and in assay [8] was inactive.

Take `CCN(Cc1cccc(S(=O)(=O)O)c1)c1ccc(C(=C2C=CC(=[N+](CC)Cc3cccc(S(=O)(=O)O)c3)C=C2)c2ccccc2S(=O)(=O)[O-])cc1`: the call in assay [1], in [2], in assay [3], in [4], in assay [5] and in [6] was inactive. The outcome in assay [7] was inactive. Further, the AC50 in assay [8] is 12.9 µM (active).

In the case of `CC1=CC(=O)/C(=C(/C)O)C(=O)O1`, the outcome in [1], in assay [2], in assay [3], in assay [4], in assay [5] and in [6] was inactive. In addition, the call in assay [7] and in [8] was inactive.

`C[C@]12CC[C@@H]3c4ccc(O)cc4CC[C@H]3[C@@H]1CC[C@H]2O`: the call in assay [1], in [2], in assay [3], in [4], in assay [5] and in [6] was inactive. The outcome in assay [7] and in assay [8] was inactive.

With `CC/C(=C(/CC)c1ccc(O)cc1)c1ccc(O)cc1`, the AC50 was 35.4 µM (active) in assay [1]; 5.3 µM (active) in assay [2]; 20 µM (active) in assay [4]; 10.5 µM (active) in assay [5]; 20 µM (active) in [7]; 10.2 µM (active) in assay [8]. Also, the compound was called inactive in [3] and in assay [6].

Regarding `Cc1cc2c(cc1C(F)(F)F)N(C(=O)Nc1ccc(Oc3cccnc3C)nc1)CC2`, the outcome in [1], in assay [2], in assay [3], in assay [4], in assay [5] and in [6] was inactive. In addition, the compound was classed as inactive in [7] and in assay [8].

Regarding `O=c1ccc2ccccc2o1`, the compound was classed as inactive in [9] and in [10].

Regarding `O=c1[nH]sc2ccccc12`, the compound was classed as inactive in assay [1], in assay [2], in assay [3] and in [4]. Moreover, the AC50 was 7.94 µM (active) in [5], 0.0302 µM (active) in [6], 32.6 µM (active) in [7] and 20 µM (active) in [8].

In the case of `CC(=O)N1CCN(c2ccc(OC[C@H]3CO[C@](Cn4ccnc4)(c4ccc(Cl)cc4Cl)O3)cc2)CC1`, the AC50 was 32.9 µM (active) in [1] and 33.1 µM (active) in [7]. Besides, the result in assay [2], in assay [3], in assay [4], in [5], in assay [6] and in [8] was inactive.

`CCN(CC)C(=O)c1cc(S(=O)(=O)Cc2ccccc2)c(N2CCC(c3ccccc3)CC2)cc1N(CC)CCN(C)C`: the outcome in assay [1], in assay [3], in assay [4] and in assay [6] was inactive. Besides, the AC50 is 1.57 µM (active) in assay [2], 13.3 µM (active) in [5], 11 µM (active) in assay [7] and 11.8 µM (active) in [8].

Turning to `Clc1ccccc1C(c1ccccc1)(c1ccccc1)n1ccnc1`, the AC50 in assay [1] was 9.25 µM (active); in assay [3], 6.71 µM (active); in [4], 2.24 µM (active); in [5], 5 µM (active); in assay [7], 9.09 µM (active); in assay [8], 6.8 µM (active). In addition, the outcome in [2] and in [6] was inactive.

Take `c1ccc2n[nH]nc2c1`: the compound was classed as inactive in assay [1], in [2], in assay [3], in assay [4], in assay [5] and in assay [6]. The compound was classed as inactive in assay [7] and in [8].

As to `OC12N=C(c3ccccc3)SC1Cc1cc(Cl)ccc12` (configuration not stated), the AC50 in assay [1] was 30.7 µM (active); in [4] it was 32.5 µM (active); in assay [7], 31.3 µM (active); in assay [8], 31.8 µM (active). Further, the result in [2], in assay [3], in assay [5] and in assay [6] was inactive.
